# Source: PubChem BioAssay (NCATS)
# Records with an inconclusive call do not appear. A call without a number means that no potency is given here. Active and inactive are the calls of the source. Calls follow the shape of the dose curve; as a rule, active = well fitted inhibition curve with a large enough effect; inconclusive = small, poorly fitted or top-dose-only effect; inactive = no such curve, though single readings can be large or run the other way.
# Test system: Zika virus NS2B-NS3 protease (linked construct)
# Assay: Primary screen NINDS Rhodamine qHTS for Zika virus inhibitors (AID 1347160); also: nearly all actives have a fitted effect of over 55% in size
# Conditions: purified NS2B-NS3 protease, Rhodamine110 substrate fluorescence; series mostly up to 33.1 µM
# Procedure, shortened: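 In 10 mM Tris-HCl pH 8.0 containing 0.01% Tween 20, linked NS2B-NS3 protease (25 nM final) is exposed to test compounds for 15 min. Cleavage of 1.5 microM Rhodamine110 substrate is tracked by fluorescence over 15 min.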
SMILES,Potency,outcome
Cc1occc1C(=O)n1ccnc1,inactive,–
CC(=O)NCC1CN(c2ccc(-c3ccc(CNCc4cn[nH]n4)cc3)c(F)c2)C(=O)O1 (stereo not drawn),inactive,–
O=C(CCc1ccccc1)c1c(O)c([C@@H]2O[C@H](CO)[C@@H](O)[C@H](O)[C@H]2O)c(O)c([C@@H]2O[C@H](CO)[C@@H](O)[C@H](O)[C@H]2O)c1O,inactive,–
Cc1cc(Cn2cnc3c2CC(C(=O)O)N(C(=O)C(c2ccccc2)c2ccccc2)C3)ccc1N(C)C (stereo not drawn),inactive,–
Cc1ccccc1N1CCN(S(=O)(=O)C[C@]23CC[C@H](C[C@@H]2NC(=O)[C@@H](N)CCS(C)(=O)=O)C3(C)C)CC1,inactive,–
NC(=O)NCCCC(NC(=O)Cc1ccccc1)C(=O)O (stereo not drawn),inactive,–
CC(C)/C=C1/NC(=O)C(C(C)C)n2c1nc1c(O)cccc1c2=O (stereo not drawn),inactive,–
CCC(C)C(N)C(=O)NCCN1CCOCC1 (stereo not drawn),inactive,–
O=C(C[C@@H]1C(C(=O)O)=CO[C@@H](O[C@@H]2O[C@H](CO)[C@@H](O)[C@H](O)[C@H]2O)/C1=C\CO)OCCc1ccc(O)c(O)c1,inactive,–
OCC1OC(Oc2cc(O)cc(/C=C/c3ccc(OC4OC(CO)C(O)C(O)C4O)cc3O)c2)C(O)C(O)C1O (stereo not drawn),inactive,–
O=[N+]([O-])c1cc(Cl)ccc1S(=O)(=O)N1CCN(Cc2ccccc2)CC1,inactive,–
C/C=C(\C)C(=O)OC1C(C)C2(O)C3C=C(C)C(=O)C3CC(CO)=CC2C2C(C)(C)C12OC(C)=O (stereo not drawn),inactive,–
CC(C)=C1C[C@@]2(C)C(=CC1=O)CC[C@@H](O)[C@@H]2C,inactive,–
CC(=O)OCC(Cc1ccccc1)NC(=O)C(Cc1ccccc1)NC(=O)c1ccccc1 (stereo not drawn),inactive,–
CC1=C2C[C@H]3OC(=O)[C@H](O)[C@@]4(O)[C@@H](C)[C@@H](O)[C@H](O)C([C@@]2(C)[C@H](O)[C@@H](O)C1)[C@@]34C (stereo partly drawn),inactive,–
COc1ccc(Oc2c(Cl)cnn(C3c4ccccc4-c4ccccc43)c2=O)cc1,inactive,–
O=C(OC1C=C(CO)C2C(OC3OC(CO)C(O)C(O)C3O)OC=CC12O)c1ccc(O)cc1 (stereo not drawn),inactive,–
CC(C)=CCC[C@](C)(O[C@@H]1O[C@H](CO[C@@H]2OC[C@H](O)[C@H](O)[C@H]2O)[C@@H](O)[C@H](O)[C@H]1O)[C@H]1CC[C@]2(C)[C@@H]1[C@H](O)C[C@@H]1[C@@]3(C)CC[C@H](O[C@@H]4O[C@H](CO)[C@@H](O)[C@H](O)[C@H]4O[C@@H]4O[C@H](CO)[C@@H](O)[C@H](O)[C@H]4O)C(C)(C)[C@@H]3CC[C@]12C,inactive,–
C[C@@H]1O[C@@H](O[C@H]2[C@H](OC(=O)[C@]34CCC(C)(C)C[C@H]3C3=CCC5[C@@]6(C)CC[C@H](O[C@@H]7O[C@H](CO[C@@H]8OC[C@H](O)[C@H](O)[C@H]8O)[C@@H](O)[C@H](O)[C@H]7O)C(C)(C)C6CC[C@@]5(C)[C@]3(C)C[C@H]4O)OC[C@@H](O)[C@@H]2O)[C@H](O)[C@H](O[C@@H]2OC[C@](O)(CO)[C@H]2O)[C@H]1O[C@@H]1OC[C@H](O)[C@H](O[C@@H]2OC[C@@H](O)[C@H](O)[C@H]2O)[C@H]1O (stereo partly drawn),–,inactive [at 10.7 µM]
C[C@]1(OC(=O)/C=C/c2ccc(O)cc2)C[C@@H](O)[C@]2(O)C=CO[C@@H](O[C@@H]3O[C@H](CO)[C@@H](O)[C@H](O)[C@H]3O)C12 (stereo partly drawn),inactive,–
C=C1CC2C(C)(CCC(=O)O)C(C(C)(C)O)CCC2(C)C2(C(=O)OC)C(=O)C(C)(O)C(=O)C12C (stereo not drawn),inactive,–
COc1cccc(C(=O)NCCNc2nc3cc(C)cc(C)c3cc2C#N)c1,inactive,–
CC(C)(OC1OC(CO)C(O)C(O)C1O)C1CCC(O)(CO)C2CC(=O)C(C)(O)C2C1 (stereo not drawn),inactive,–
CC[C@H]1OC(=O)[C@H](C)C(=O)[C@H](C)[C@@H](OC2O[C@H](C)C[C@H](N(C)C)[C@H]2O)[C@@H](C)C[C@@H](C)C(=O)/C=C/[C@]1(C)O (stereo partly drawn),inactive,–
CCc1cc(CC[C@]2(C3CCCC3)CC(O)=C(Cc3nc4nc(C)cc(C)n4n3)C(=O)O2)cc(CC)n1,inactive,–
CC(C)(CC(=O)N1CCCC1)NCC(=O)N1C[C@@H](F)C[C@H]1C#N,inactive,–
COc1cc([C@H]2OC[C@](O)(Cc3ccc(O[C@@H]4O[C@H](CO)[C@@H](O)[C@H](O)[C@H]4O)c(OC)c3)[C@@H]2CO)ccc1O,inactive,–
COC1OC(OC)C(O)(CCC2(C)C(C)CCC3(C)C2CC(O)C(O)C32CO2)C1O (stereo not drawn),inactive,–
